# According to publication PMC7862700, “An all-to-all approach to the identification of sequence-specific readers for epigenetic DNA modifications on cytosine”:
# Assays:
# Experiment in all cases: DAPPL (digital affinity profiling via proximity ligation, sequencing); 10 mM Tris-HCl pH 7.5, 50 mM NaCl, 1 mM DTT, 4% glycerol, room temperature, 30 min; GST-TFs on glutathione beads, 16-mer random dsDNA library, 0.1% formaldehyde crosslink after washing; high values mean tight binding
# FEV = biological target: T1, FEV (Homo sapiens, UniProt Q99581 1-238); conditions: protein: recombinant; tags: N-terminal GST; dsDNA, one strand shown
# T1 sequence: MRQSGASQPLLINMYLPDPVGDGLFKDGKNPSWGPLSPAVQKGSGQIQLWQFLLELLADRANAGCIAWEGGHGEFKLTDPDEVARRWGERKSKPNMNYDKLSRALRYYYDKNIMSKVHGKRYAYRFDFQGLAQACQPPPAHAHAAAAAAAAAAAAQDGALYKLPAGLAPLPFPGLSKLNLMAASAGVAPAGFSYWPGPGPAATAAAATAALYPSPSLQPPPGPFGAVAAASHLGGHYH
# Method in brief: (§1)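 Beads coated with glutathione captured GST-fused human transcription factors that had been expressed in yeast, and the factors were then given DNA barcodes and pooled with a tag-only sample. The pools were incubated with 200 nmole of a random double-stranded 16-mer DNA library in Tris/NaCl/DTT/glycerol buffer for 30 min at room temperature, washed, crosslinked with 0.1% formaldehyde and proximity-ligated with BsaI/T4 ligase at 37 °C for 1 h. PCR amplification and Illumina NextSeq500 sequencing came last. Binding signal is each hexamer's read frequency for a factor divided by its frequency for the tag-only sample.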
# ETV5 = ETV5 (Homo sapiens, UniProt P41161 1-510); conditions: protein: recombinant; tags: N-terminal GST; dsDNA, one strand shown
# Method in brief: as §1
# HSF1 = HSF1 (Homo sapiens, UniProt Q00613 1-529); conditions: protein: recombinant; tags: N-terminal GST; chain copies: 3; dsDNA, one strand shown
# Method in brief: as §1
# SPIC = biological target: T2, SPIC (Homo sapiens, UniProt Q8N5J4 1-248); conditions: protein: recombinant; tags: N-terminal GST; dsDNA, one strand shown
# T2 sequence: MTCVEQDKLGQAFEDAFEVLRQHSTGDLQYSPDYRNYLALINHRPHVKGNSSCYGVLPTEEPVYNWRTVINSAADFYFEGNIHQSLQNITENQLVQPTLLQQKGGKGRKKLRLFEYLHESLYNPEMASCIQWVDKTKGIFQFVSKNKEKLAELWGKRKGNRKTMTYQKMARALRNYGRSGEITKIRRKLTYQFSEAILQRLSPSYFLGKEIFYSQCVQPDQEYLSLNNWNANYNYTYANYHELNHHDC
# Method in brief: as §1
# ELF4 = ELF4 (Homo sapiens, UniProt Q99607 1-663); conditions: protein: recombinant; tags: N-terminal GST; dsDNA, one strand shown
# Method in brief: as §1
# ELK4 = biological target: T3, ELK4 (Homo sapiens, UniProt P28324-2 1-405); conditions: protein: recombinant; tags: N-terminal GST; dsDNA, one strand shown
# T3 sequence: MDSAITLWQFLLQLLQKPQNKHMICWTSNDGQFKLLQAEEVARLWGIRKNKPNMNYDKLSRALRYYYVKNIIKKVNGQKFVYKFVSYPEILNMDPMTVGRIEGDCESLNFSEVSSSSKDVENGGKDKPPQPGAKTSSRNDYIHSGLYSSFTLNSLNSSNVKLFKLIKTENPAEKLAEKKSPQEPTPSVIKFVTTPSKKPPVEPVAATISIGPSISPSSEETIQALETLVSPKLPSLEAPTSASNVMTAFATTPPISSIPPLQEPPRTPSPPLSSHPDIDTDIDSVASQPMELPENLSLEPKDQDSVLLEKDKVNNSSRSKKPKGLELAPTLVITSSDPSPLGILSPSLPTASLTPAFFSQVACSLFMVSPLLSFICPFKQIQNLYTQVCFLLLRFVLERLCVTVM
# Method in brief: as §1
# ETV2 = biological target: T4, ETV2 (Homo sapiens, UniProt O00321 1-342); conditions: protein: recombinant; tags: N-terminal GST; dsDNA, one strand shown
# T4 sequence: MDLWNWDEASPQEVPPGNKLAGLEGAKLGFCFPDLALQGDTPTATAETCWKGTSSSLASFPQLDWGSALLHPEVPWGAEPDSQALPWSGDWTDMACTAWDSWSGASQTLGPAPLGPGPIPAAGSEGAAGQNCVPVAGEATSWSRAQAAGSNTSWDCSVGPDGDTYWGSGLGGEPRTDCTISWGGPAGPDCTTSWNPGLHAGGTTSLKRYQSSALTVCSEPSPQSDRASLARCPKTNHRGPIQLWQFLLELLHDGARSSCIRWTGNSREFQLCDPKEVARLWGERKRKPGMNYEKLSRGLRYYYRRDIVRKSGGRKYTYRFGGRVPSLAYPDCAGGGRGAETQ
# Method in brief: as §1
# ELF3 = biological target: T5, ELF3 (Homo sapiens, UniProt P78545 1-371); conditions: protein: recombinant; tags: N-terminal GST; dsDNA, one strand shown
# T5 sequence: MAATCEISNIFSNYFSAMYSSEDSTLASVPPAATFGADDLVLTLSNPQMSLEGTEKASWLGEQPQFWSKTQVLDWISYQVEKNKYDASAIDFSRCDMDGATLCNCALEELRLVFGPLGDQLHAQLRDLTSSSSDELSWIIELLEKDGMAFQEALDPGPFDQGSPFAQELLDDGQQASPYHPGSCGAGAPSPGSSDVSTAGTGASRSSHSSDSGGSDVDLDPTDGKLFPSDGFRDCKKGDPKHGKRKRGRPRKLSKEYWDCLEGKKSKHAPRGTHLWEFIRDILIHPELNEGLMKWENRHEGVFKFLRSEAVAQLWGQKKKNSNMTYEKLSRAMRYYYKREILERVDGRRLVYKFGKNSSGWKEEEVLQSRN
# Method in brief: as §1
# CRX = CRX (Homo sapiens, UniProt O43186 1-299); conditions: protein: recombinant; tags: N-terminal GST; dsDNA, one strand shown
# Method in brief: as §1
# ETV1 = ETV1 (Homo sapiens, UniProt P50549 1-477); conditions: protein: recombinant; tags: N-terminal GST; dsDNA, one strand shown
# Method in brief: as §1
# ERF = biological target: T6, ERF (Homo sapiens, UniProt P50548 1-548); conditions: protein: recombinant; tags: N-terminal GST; dsDNA, one strand shown
# T6 sequence: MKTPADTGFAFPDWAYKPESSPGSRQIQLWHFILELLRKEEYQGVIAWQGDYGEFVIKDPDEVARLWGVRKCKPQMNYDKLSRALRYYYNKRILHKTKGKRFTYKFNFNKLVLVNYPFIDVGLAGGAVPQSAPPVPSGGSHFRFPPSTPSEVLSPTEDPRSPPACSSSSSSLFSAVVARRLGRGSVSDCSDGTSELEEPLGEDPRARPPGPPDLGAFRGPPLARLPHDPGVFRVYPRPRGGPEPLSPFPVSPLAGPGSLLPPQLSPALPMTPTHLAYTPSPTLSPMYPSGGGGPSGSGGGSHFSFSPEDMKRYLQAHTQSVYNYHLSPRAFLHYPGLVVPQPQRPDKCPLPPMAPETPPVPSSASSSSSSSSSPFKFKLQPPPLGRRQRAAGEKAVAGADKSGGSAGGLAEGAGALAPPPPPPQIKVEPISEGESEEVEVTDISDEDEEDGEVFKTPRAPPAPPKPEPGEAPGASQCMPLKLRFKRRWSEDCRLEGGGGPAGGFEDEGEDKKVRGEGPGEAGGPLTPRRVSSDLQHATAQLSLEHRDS
# Method in brief: as §1
# ETV3L = biological target: T7, ETV3L (Homo sapiens, UniProt Q6ZN32 1-361); conditions: protein: recombinant; tags: N-terminal GST; dsDNA, one strand shown
# T7 sequence: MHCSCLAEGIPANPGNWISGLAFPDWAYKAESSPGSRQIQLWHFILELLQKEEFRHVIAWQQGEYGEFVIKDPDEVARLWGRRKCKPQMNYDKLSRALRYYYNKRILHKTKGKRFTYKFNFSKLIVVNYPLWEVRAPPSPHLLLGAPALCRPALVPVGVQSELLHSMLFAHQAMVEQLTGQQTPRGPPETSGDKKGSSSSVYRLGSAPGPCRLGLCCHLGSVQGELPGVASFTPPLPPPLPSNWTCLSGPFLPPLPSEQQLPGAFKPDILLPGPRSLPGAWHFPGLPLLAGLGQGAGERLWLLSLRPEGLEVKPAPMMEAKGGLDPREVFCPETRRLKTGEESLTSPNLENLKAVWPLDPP
# Method in brief: as §1
# ETS2 = biological target: T8, ETS2 (Homo sapiens, UniProt P15036 1-469); conditions: protein: recombinant; tags: N-terminal GST; dsDNA, one strand shown
# T8 sequence: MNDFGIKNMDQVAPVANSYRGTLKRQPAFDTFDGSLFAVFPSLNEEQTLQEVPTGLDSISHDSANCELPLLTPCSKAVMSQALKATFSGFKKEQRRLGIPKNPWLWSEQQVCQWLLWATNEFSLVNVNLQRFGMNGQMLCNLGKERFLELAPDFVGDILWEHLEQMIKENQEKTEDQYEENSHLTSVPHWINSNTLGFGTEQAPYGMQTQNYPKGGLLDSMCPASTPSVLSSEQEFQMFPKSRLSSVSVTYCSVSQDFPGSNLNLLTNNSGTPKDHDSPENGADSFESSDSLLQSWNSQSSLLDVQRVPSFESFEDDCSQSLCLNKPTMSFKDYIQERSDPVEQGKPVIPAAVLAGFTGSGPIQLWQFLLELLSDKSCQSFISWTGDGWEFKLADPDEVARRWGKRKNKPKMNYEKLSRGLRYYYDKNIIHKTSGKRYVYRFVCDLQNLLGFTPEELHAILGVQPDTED
# Method in brief: as §1
# SPDEF = biological target: T9, SPDEF (Homo sapiens, UniProt O95238 1-335); conditions: protein: recombinant; tags: N-terminal GST; dsDNA, one strand shown
# T9 sequence: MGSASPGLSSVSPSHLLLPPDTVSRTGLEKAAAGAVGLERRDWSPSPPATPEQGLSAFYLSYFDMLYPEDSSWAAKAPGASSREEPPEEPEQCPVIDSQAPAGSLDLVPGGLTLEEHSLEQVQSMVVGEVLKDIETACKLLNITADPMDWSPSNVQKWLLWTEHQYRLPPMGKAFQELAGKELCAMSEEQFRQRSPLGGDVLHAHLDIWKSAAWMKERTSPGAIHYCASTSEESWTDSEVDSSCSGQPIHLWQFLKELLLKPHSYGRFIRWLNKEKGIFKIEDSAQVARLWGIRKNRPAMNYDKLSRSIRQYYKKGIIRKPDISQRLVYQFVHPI
# Method in brief: as §1
# ETV7 = biological target: T10, ETV7 (Homo sapiens, UniProt Q9Y603 1-341); conditions: protein: recombinant; tags: N-terminal GST; dsDNA, one strand shown
# T10 sequence: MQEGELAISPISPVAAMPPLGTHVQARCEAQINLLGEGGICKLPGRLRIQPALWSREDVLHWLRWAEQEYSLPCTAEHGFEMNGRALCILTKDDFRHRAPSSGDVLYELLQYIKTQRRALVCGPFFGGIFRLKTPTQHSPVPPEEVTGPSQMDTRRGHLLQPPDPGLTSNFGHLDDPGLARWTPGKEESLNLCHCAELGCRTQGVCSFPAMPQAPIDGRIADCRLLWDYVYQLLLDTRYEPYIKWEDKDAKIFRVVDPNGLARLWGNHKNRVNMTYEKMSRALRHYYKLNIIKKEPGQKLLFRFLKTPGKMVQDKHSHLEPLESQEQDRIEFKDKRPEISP
# Method in brief: as §1
# ELF5 = biological target: T11, ELF5 (Homo sapiens, UniProt Q9UKW6-2 1-255); conditions: protein: recombinant; tags: N-terminal GST; dsDNA, one strand shown
# T11 sequence: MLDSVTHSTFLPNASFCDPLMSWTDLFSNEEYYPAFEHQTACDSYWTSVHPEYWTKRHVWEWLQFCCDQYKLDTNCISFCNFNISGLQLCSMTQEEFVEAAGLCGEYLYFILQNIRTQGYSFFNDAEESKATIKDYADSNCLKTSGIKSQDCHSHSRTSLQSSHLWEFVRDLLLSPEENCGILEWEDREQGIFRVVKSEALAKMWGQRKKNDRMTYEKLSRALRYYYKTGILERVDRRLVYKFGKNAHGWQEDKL
# Method in brief: as §1
# ETV3 = biological target: T12, ETV3 (Homo sapiens, UniProt P41162-2 1-143); conditions: protein: recombinant; tags: N-terminal GST; dsDNA, one strand shown
# T12 sequence: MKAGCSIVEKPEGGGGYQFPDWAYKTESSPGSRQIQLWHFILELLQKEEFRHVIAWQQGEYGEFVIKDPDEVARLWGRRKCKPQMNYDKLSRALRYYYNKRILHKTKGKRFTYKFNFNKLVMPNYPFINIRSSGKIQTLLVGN
# Method in brief: as §1
# ETV6 = ETV6 (Homo sapiens, UniProt P41212 1-452); conditions: protein: recombinant; tags: N-terminal GST; dsDNA, one strand shown
# Method in brief: as §1
# Sequence of ETV5 (P41161 whole entry): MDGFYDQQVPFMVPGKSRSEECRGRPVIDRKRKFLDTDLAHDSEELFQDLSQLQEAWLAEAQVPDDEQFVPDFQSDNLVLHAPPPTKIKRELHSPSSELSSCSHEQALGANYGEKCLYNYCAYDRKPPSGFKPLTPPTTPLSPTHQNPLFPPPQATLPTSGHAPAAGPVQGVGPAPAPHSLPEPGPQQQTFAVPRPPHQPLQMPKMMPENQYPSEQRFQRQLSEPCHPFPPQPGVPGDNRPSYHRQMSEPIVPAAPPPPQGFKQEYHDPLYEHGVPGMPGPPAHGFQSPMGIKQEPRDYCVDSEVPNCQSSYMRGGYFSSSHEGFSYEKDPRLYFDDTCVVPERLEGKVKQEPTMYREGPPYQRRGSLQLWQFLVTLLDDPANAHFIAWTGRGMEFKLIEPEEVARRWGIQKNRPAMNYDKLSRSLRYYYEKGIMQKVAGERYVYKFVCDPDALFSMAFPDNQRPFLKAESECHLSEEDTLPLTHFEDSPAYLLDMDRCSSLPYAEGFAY
# Sequence of ETV6 (P41212 whole entry): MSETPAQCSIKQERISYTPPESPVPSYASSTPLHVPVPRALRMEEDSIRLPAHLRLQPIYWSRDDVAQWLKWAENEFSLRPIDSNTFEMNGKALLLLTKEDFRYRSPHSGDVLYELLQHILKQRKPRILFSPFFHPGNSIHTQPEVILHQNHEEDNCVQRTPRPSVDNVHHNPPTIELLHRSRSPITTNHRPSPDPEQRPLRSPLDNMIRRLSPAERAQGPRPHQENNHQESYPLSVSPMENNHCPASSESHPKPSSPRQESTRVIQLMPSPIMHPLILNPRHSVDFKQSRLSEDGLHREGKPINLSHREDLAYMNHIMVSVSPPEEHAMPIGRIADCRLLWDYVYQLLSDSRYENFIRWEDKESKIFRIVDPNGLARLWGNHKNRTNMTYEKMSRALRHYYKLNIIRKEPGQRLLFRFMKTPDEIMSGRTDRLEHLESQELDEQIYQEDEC
# Sequence of HSF1 (Q00613 whole entry): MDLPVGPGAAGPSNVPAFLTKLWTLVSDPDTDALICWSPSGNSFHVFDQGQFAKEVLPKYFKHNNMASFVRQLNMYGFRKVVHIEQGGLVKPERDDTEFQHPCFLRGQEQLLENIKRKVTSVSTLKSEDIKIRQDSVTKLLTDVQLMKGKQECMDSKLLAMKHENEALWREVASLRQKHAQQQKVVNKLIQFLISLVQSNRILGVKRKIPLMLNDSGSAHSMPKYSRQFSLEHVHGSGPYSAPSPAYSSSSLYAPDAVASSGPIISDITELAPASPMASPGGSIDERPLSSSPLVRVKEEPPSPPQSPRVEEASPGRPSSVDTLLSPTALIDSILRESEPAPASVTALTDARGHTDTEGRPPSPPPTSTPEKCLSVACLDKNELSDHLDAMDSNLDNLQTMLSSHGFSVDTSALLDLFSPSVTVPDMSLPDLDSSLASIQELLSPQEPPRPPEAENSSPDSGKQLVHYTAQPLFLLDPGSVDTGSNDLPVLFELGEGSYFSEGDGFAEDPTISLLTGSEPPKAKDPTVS
# Sequence of ETV1 (P50549 whole entry): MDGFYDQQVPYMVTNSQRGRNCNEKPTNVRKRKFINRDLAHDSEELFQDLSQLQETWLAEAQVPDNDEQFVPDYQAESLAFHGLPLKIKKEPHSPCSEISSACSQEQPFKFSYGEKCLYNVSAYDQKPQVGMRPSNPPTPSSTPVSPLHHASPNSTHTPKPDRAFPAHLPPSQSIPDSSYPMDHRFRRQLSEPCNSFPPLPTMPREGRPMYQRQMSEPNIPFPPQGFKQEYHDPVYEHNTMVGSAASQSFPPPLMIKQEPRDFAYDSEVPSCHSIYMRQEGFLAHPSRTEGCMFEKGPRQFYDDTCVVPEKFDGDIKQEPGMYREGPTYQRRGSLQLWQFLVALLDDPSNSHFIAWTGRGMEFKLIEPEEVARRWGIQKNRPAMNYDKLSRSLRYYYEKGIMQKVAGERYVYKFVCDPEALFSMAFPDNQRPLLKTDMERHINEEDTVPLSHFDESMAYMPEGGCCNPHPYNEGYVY
# Sequence of CRX (O43186 whole entry): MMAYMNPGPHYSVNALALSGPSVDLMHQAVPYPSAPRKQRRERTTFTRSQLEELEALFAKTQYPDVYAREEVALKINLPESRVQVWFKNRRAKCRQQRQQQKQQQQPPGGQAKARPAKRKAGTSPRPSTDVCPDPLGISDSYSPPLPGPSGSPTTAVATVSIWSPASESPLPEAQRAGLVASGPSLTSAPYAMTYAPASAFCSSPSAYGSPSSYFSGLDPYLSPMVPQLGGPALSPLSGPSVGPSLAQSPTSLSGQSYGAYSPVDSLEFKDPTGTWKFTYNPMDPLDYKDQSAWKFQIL
# Sequence of ELF4 (Q99607 whole entry): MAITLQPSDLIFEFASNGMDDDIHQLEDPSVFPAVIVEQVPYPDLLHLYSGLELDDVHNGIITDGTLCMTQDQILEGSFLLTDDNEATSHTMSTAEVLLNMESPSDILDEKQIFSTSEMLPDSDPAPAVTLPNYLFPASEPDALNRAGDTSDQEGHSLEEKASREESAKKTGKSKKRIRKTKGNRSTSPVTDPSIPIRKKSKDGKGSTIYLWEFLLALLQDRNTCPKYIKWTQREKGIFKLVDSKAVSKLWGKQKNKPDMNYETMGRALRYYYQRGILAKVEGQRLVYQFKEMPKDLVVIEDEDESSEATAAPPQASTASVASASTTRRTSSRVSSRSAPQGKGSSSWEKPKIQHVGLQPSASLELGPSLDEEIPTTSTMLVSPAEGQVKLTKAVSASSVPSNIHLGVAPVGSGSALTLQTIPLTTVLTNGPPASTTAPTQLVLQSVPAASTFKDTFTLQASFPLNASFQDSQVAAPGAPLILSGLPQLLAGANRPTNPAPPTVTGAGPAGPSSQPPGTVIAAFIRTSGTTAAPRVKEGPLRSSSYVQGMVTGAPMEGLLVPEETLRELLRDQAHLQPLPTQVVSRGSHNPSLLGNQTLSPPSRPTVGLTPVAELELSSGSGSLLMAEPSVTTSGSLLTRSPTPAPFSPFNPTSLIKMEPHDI
sequence,measurement,setting,value
ATATTT,binding signal,FEV,"1.47 fold enrichment (6-mer frequency, TF over GST control)"
same,binding signal,ETV5,"1.54 fold enrichment (6-mer frequency, TF over GST control)"
same,binding signal,HSF1,"1.52 fold enrichment (6-mer frequency, TF over GST control)"
same,binding signal,SPIC,"1.45 fold enrichment (6-mer frequency, TF over GST control)"
same,binding signal,ELF4,"1.53 fold enrichment (6-mer frequency, TF over GST control)"
same,binding signal,ELK4,"1.81 fold enrichment (6-mer frequency, TF over GST control)"
same,binding signal,ETV2,"1.55 fold enrichment (6-mer frequency, TF over GST control)"
same,binding signal,ELF3,"1.54 fold enrichment (6-mer frequency, TF over GST control)"
same,binding signal,CRX,"1.6 fold enrichment (6-mer frequency, TF over GST control)"
same,binding signal,ETV1,"1.56 fold enrichment (6-mer frequency, TF over GST control)"
same,binding signal,ERF,"1.55 fold enrichment (6-mer frequency, TF over GST control)"
same,binding signal,ETV3L,"1.4 fold enrichment (6-mer frequency, TF over GST control)"
same,binding signal,ETS2,"1.58 fold enrichment (6-mer frequency, TF over GST control)"
same,binding signal,SPDEF,"1.54 fold enrichment (6-mer frequency, TF over GST control)"
same,binding signal,ETV7,"1.67 fold enrichment (6-mer frequency, TF over GST control)"
same,binding signal,ELF5,"1.65 fold enrichment (6-mer frequency, TF over GST control)"
same,binding signal,ETV3,"1.65 fold enrichment (6-mer frequency, TF over GST control)"
same,binding signal,ETV6,"1.57 fold enrichment (6-mer frequency, TF over GST control)"
